Bioassay records deposited in PubChem by National Center for Advancing Translational Sciences (NCATS).
Sampled rows, rich in hits. Any-hit rate of the full collection: about 1.2%.
LmPK inhibitor = LmPK (Leishmania mexicana) enzyme inhibition; Potency, µM (titrated, usually from 57.5 µM), for inactives: top-dose activity change, negative = inhibition, usual class: inhibitors; purified LmPK, Kinase-Glo ATP luminescence, 1 h; AID 1721; 0.37% of 290,000 active; also: % is scaled to controls: 0 for no effect and ±100 for the full control effect
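0.1 nM LmPK, 0.5 mM PEP, 0.1 mM ADP; 50 mM imidazole pH 7.2, 7 mM MgCl2, 50 mM KCl; 1 h RT. Kinase-Glo luminescence readout, normalized to no-enzyme (full inhibition) and uninhibited wells.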
AMA1 RON2 block = inhibitors of Plasmodium falciparum AMA1-RON2 interaction. AlphaScreen AMA1-biotinylated RON2 peptide binding. Potency, µM (titrated, usually from 58.2 µM), for inactives: at the highest dose activity change, negative = inhibition, most hits filed as inhibitors. 0.2% of 360,000 active;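 also: 0% = vehicle wells and -100% = peptide control; nearly all actives have a fitted effect of over 45% in size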
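AMA1 (3D7) with his tag at 25 nM final met compounds first, then biotinylated RON2 peptide at 25 nM; detection used donor plus acceptor beads, 10 µg/mL apiece, read by AlphaScreen after 30 min at room temperature.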
NS1 inh = inhibitors of influenza NS1 protein function. AID 2326. 0.4% of 270,000 active. Potency, µM (doses to about 46.1 µM), inactives show top-dose activity, positive = more growth; calls by dose curve; also: actives are rising curves; nearly all actives have a fitted effect of over 50% in size
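OD600 was taken as the measure of yeast growth restored by compound in an NS1-expressing S. cerevisiae strain. Cells had been washed out of glucose medium and diluted 1:100 into galactose -URA medium, pH 6.0.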
TbPYK inhibitor = inhibitors of Trypanosoma brucei pyruvate kinase | Potency, µM (doses to about 76.8 µM), without a hit: top-dose activity, negative = inhibition, usual class: inhibitors | TbPYK enzyme, Kinase-Glo Plus ATP luminescence, 45 min | AID 624173 | Q57TT1 | 0.12% of 410,000 active; also: % is scaled to controls: 0 for no effect and ±100 for the full control effect; nearly all actives have a fitted effect of over 50% in size
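Screened from lowest to highest concentration, compounds were pinned into TbPYK/substrate mixtures, and ADP (130 uM final) was added. Plates sat at room temperature for 45 min prior to Kinase-Glo Plus detection by luminescence.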
Giardia FBPA inh-1 = blocks Giardia fructose-bisphosphate aldolase activity. Potency, µM (doses to about 59.6 µM), inactives show at the highest dose activity, negative = inhibition, most hits filed as inhibitors. purified Giardia FBPA. AID 2451. A8B2U2. 0.71% of 290,000 active; also: % is scaled to controls: 0 for no effect and ±100 for the full control effect; nearly all actives have a fitted effect of over 55% in size
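Giardia FBPA (40 nM reagent) was preincubated 10 min at RT with compound (up to 57.5 uM final), then substrate plus GAPDH/TPI/NAD/arsenate coupling system with diaphorase/resazurin was added; resorufin fluorescence (525/598 nm) was read after 20 min.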
Giardia growth = blocks growth of Giardia lamblia trophozoites; Potency, µM (highest dose often 57.5 µM), for inactives: at the top dose activity change, negative = inhibition, hits mostly inhibitors; Giardia lamblia trophozoite growth inhibition; AID 2785; 5% of 1,500 active; shares compounds with Giardia FBPA inh-1;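 also: trophozoites exposed to compound for 48 h at 37 °C; % is scaled to controls: 0 for no effect and ±100 for the full control effect; nearly all actives have a fitted effect of over 70% in size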
Mammal cell tox = mammalian cytotoxicity of Giardia aldolase inhibitor hits; shares compounds with Giardia FBPA inh-1; mammalian cell viability counter-screen, qHTS; Potency, µM (highest dose often 57.5 µM), inactives show top-dose viability change, negative = toxicity, most hits filed as inhibitors; 4% of 1,500 active;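 also: Chinese hamster ovary cells used as mammalian cytotoxicity surrogate; viability measured as cellular ATP by luminescence; compound exposure lasted 48 h before reading; % is scaled to controls: 0 for no effect and ±100 for the full control effect; nearly all actives have a fitted effect of over 60% in size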
Giardia FBPA inh-2 = confirmation of Giardia fructose-bisphosphate aldolase inhibitors; shares compounds with Giardia FBPA inh-1; AID 2787; Potency, µM (series often up to 57.5 µM), for inactives: at the highest dose activity change, negative = inhibition, hits mostly inhibitors; 5% of 1,500 active; purified Giardia aldolase enzyme activity, qHTS; also: % is scaled to controls: 0 for no effect and ±100 for the full control effect; nearly all actives have a fitted effect of over 45% in size
Rabbit aldolase = selectivity test for Giardia aldolase inhibitors: rabbit aldolase; shares compounds with Giardia FBPA inh-1; Potency, µM (doses to about 57.5 µM), inactives show at the top dose activity, negative = inhibition, actives largely listed as inhibitors; Rabbit muscle FBPA enzyme inhibition, selectivity counter-screen; 4% of 1,500 active; also: % is scaled to controls: 0 for no effect and ±100 for the full control effect; nearly all actives have a fitted effect of over 60% in size
Target sequence (P00883 whole entry, looked up): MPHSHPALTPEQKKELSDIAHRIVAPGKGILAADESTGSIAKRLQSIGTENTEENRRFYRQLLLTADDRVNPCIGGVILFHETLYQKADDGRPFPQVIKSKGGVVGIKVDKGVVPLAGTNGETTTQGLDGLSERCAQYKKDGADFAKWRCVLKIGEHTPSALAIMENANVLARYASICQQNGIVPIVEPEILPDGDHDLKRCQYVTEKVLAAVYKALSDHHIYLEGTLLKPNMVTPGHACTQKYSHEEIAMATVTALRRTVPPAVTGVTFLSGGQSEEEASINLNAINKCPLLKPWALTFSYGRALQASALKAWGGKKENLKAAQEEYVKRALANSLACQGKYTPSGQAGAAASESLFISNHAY
GAPDH coupling = counter-screen for Giardia aldolase inhibitors: GAPDH coupling enzyme | shares compounds with Giardia FBPA inh-1 | GAPDH coupling enzyme counterscreen, biochemical, qHTS | Potency, µM (highest dose often 57.5 µM), for the others: at the highest dose activity change, negative = inhibition, actives largely listed as inhibitors | 6% of 1,500 active; also: % is scaled to controls: 0 for no effect and ±100 for the full control effect; nearly all actives have a fitted effect of over 55% in size
* = called active by the depositor; u = inconclusive; x = no result shown; [ ] = remark or other dose. Unless noted, calls follow the shape of the dose curve; as a rule, active = well fitted curve in the direction sought with a large enough effect; inconclusive = small, poorly fitted or top-dose-only effect, or another doubt; inactive = no such curve, though single readings can be large; an effect the other way counts as inactive or inconclusive. Potency is read from the fitted curve at half-maximal effect.

SMILES	LmPK inhibitor	AMA1 RON2 block	NS1 inh	TbPYK inhibitor	Giardia FBPA inh-1	Giardia growth	Mammal cell tox	Giardia FBPA inh-2	Rabbit aldolase	GAPDH coupling
Cc1ccc(-c2n[nH]c(=S)n2/N=C/c2c(C)[nH]n(-c3ccccc3)c2=O)cc1	-5%[11.5 µM]	38%	x	u	10µM*	-22%[38.3 µM]	-28%	u	3%	-5%
COC(=O)c1ccc(N=Nc2c(C)[nH]n(-c3ccccc3)c2=O)cc1	4%	u	7%	1%	13µM*	-24%	18%	8%	-2%	8%
COc1cccc(CN2CCN(Cc3cccc(Oc4ccccc4)c3)CC2)c1OC	3%	u	-6%	8%	16µM*	-25%	u	1%	-5%	5%
Cn1c(O)c(C(c2ccccn2)c2c(O)n(C)c(=S)[nH]c2=O)c(=O)[nH]c1=S	-1%	29%	-13%	-21%	18µM*	15%	-1%	3%	-1%	17%
CCCCN1CCc2[nH]c(=S)[nH]c(=O)c2C1	-3%	14%	11%	-10%	16µM*	u	-3%	5%	-3%	2%
Cc1nnc(N/N=C/c2ccc(-c3ccccc3F)o2)n1N	-4%	99%	x	-6%	16µM*	u	0%	16µM*	u	u
CC(C)NCC(=O)Nc1c2c(nc3ccccc13)CCC2	-9%	5%	0%	0%	18µM*	9%[10.4 µM]	-7%	2%	3%	12%
COc1cc(CN2CCC(C(=O)NC3CCCC3)CC2)cc(OC)c1O	-3%	-11%	u	7%	18µM*	7%	-12%	4µM*	u	u
CC(C)Cn1nnnc1S(=O)(=O)CCc1ccccc1	x	x	x	x	0%	x	x	x	x	x
Cc1ccc(SCc2nc(N)nc(Nc3ccccc3C)n2)cc1C	0%	14%	-12%	-4%	-9%	x	x	x	x	x
O=c1c(-c2cccc(F)c2)nc2cncnc2n1C1CC1	x	x	x	-3%	6%	x	x	x	x	x
Cc1cc(OCC(=O)NC(Cc2ccc(Cl)cc2)C(=O)O)c2c(C)cc(=O)oc2c1 (stereo unspecified)	-6%	6%	13%	6%	16%	x	x	x	x	x
CCCN(Cc1cccs1)C(=O)Nc1cc(OC)ccc1OC	x	x	x	-6%	x	x	x	x	x	x
CCN(CC)c1ccc(NC(=O)CN(C)S(=O)(=O)c2cccc3nsnc23)c(C)c1	x	x	x	-16%	x	x	x	x	x	x
COc1cc(C(=O)NC(=S)Nc2ccc(Cl)cn2)cc(OC)c1OC	-2%	9%	8%	-11%	10µM*	7%[38.3 µM]	2%	2%	-2%	-3%
Cc1ccc(C(=O)NNC(=S)NC(=O)c2ccc(Cl)cc2Cl)cc1	0%	50%	-33%	-4%	u	-33%[38.3 µM]	u	10%	4%	11%
COc1ccc(N2C(=O)C3CCCN3C2c2ccccc2OC)cc1 (stereo unspecified)	0%	2%	-4%	1%	0%	x	x	x	x	x
CCOc1ccc(C2CC(=O)NC(NC(=O)c3cccc(Cl)c3)=N2)cc1 (stereo unspecified)	x	x	x	-5%	x	x	x	x	x	x
CC1CCCCN1S(=O)(=O)c1ccc(C(=O)Nc2nnc(-c3ccncc3)o2)cc1 (stereo unspecified)	7%[11.5 µM]	66%	x	-1%	5µM*	u	u	4%	13%	8%
